Measurements reported in the supplement of paper PMC10849652.
Of roughly 7,900 targets only a part is listed; those with a hit were picked by preference. About 0.6% of all pairs of compound and target were hits. Values without a mark were called inactive.

Compound: Cc1nc(Nc2ncc(C(=O)Nc3c(C)cccc3Cl)s2)cc(N2CCN(CCO)CC2)n1 [dasatinib]
Assay: log2 fold change, soluble protein after heating vs DMSO (PISA); higher = thermal stabilisation; K562 cells, 10 uM, 30 min; active = over 0.2 and 3.5 SD of the protein, either way, in both replicates (recomputed)
Summary of the method: (§1)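 K562 cells at 2×10^6 cells/mL were exposed to 10 μM compound for 30 min, then aliquots were heated for 3 min across 48°C-58°C, pooled, and extracted in PBS containing 0.5% NP-40 at 4°C. The supernatant after 21,000xg for 90 min was taken as soluble protein and measured by TMTpro 16plex LC-MS/MS with channel sums equalised. Thermal stability is reported relative to control samples, with values from duplicates. Fold changes are given on a log2 scale.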

Chain of UniProt O75794 (O75794 whole entry, looked up): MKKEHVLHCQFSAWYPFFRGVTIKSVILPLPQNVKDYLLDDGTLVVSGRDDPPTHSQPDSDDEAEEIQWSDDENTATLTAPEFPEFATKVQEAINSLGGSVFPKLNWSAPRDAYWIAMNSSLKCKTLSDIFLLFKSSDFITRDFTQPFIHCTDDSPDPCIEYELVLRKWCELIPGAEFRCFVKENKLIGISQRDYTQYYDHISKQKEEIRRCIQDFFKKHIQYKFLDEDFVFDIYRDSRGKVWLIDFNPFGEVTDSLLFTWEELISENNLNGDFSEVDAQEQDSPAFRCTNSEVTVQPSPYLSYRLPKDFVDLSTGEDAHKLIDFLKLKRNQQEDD
Chain of UniProt O15234 (O15234 whole entry, looked up): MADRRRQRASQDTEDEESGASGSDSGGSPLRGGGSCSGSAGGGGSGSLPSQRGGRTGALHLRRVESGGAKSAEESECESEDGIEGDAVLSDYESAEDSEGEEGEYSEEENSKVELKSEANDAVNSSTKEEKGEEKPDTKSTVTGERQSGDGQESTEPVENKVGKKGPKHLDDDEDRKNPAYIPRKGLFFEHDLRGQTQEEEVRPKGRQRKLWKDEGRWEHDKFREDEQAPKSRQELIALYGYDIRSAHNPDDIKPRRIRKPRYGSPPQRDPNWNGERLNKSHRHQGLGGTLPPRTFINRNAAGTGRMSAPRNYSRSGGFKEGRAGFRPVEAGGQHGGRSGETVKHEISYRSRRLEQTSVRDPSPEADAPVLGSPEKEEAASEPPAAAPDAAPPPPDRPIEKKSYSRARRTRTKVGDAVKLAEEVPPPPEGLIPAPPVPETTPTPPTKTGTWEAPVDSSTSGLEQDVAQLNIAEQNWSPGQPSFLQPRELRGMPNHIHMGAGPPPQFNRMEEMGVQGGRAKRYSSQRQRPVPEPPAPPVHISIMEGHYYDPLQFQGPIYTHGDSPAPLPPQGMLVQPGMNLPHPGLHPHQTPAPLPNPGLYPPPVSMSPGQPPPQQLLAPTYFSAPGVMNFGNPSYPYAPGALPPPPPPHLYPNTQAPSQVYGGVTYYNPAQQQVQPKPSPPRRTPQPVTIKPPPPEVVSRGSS
Chain of UniProt Q13057 (Q13057 whole entry, looked up): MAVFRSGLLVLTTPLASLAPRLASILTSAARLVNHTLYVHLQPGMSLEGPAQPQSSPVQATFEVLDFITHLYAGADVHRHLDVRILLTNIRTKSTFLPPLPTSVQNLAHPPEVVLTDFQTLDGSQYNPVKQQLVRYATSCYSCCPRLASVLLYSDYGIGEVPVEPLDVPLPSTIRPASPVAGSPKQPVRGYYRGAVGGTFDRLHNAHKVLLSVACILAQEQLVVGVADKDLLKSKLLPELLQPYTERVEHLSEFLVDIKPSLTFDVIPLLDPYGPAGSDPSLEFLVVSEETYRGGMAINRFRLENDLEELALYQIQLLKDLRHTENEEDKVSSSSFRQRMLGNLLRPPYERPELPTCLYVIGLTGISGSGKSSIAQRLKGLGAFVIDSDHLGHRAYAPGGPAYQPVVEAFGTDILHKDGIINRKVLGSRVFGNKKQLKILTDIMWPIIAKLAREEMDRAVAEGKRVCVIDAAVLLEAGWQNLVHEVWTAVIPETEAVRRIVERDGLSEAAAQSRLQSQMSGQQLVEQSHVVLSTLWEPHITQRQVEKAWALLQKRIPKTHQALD
Chain of UniProt A5YKK6 (A5YKK6 whole entry, looked up): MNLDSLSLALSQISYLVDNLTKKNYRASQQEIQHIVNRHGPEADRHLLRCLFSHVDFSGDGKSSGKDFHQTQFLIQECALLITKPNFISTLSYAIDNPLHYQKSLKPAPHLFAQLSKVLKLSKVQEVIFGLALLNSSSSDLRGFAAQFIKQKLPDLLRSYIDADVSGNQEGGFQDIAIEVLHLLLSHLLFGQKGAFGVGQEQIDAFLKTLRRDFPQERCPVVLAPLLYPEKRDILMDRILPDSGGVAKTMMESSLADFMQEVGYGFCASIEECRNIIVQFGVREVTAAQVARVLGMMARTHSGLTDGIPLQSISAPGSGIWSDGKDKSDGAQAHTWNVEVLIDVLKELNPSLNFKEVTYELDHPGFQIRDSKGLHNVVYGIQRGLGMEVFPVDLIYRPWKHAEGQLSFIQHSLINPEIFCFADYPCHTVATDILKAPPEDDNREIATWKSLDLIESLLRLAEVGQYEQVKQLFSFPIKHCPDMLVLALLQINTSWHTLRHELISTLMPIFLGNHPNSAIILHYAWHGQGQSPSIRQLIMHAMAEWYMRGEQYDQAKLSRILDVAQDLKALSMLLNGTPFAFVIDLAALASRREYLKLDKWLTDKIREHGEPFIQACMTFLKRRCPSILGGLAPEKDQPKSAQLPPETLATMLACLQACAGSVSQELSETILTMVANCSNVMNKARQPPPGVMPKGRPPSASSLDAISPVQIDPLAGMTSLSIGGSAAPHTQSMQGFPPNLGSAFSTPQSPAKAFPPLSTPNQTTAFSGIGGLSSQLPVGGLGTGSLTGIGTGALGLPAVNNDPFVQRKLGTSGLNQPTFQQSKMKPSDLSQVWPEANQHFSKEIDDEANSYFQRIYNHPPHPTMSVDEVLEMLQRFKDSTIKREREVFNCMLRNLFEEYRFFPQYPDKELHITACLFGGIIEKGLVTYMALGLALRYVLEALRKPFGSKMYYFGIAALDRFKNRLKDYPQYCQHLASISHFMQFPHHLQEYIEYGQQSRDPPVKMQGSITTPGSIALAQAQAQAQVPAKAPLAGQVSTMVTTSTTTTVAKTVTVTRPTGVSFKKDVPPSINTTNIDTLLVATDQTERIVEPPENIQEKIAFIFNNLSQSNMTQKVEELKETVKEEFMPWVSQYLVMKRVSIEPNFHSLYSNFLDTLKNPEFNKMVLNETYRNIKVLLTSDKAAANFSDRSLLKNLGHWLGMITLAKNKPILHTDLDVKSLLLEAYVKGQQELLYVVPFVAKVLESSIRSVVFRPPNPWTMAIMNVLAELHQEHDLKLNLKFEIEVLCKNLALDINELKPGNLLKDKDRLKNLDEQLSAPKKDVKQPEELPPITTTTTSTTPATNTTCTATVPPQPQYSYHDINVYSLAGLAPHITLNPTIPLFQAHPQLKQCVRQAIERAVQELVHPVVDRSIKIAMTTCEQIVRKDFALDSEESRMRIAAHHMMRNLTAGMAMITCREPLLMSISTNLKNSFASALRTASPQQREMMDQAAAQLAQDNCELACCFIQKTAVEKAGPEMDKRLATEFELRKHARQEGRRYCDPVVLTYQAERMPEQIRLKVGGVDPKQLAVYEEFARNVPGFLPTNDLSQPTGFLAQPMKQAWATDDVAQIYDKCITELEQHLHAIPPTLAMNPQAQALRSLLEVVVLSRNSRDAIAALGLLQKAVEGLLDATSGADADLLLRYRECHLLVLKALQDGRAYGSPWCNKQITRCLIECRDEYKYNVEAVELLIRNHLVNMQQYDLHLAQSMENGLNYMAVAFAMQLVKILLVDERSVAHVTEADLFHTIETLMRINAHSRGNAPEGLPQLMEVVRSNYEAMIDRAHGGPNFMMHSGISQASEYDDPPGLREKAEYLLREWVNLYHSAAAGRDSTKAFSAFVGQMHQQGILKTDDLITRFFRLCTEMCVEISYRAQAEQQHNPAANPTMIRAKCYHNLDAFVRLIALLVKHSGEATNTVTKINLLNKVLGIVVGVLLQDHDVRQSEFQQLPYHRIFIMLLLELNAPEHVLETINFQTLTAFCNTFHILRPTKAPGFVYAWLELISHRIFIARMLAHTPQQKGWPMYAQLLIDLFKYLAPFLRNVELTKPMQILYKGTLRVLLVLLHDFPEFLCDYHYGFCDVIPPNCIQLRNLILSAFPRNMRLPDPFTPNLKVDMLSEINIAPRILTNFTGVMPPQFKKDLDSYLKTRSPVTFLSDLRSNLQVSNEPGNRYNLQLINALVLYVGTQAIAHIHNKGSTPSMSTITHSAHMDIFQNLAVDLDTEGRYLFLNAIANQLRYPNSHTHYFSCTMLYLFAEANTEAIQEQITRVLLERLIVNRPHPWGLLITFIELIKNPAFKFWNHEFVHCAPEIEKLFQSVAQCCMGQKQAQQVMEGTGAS
Chain of UniProt P83916 (P83916 whole entry, looked up): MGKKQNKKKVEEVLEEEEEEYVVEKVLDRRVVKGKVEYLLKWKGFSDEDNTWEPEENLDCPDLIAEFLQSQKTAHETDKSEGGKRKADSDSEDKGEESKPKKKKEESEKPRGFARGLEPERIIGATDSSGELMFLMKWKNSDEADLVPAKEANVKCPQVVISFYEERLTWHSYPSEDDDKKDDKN
Chain of UniProt Q9Y6H1 (Q9Y6H1 whole entry, looked up): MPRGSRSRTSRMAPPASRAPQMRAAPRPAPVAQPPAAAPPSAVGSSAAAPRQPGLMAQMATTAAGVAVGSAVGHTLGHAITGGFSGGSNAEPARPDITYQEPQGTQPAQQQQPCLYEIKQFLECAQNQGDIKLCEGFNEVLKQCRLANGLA
Chain of UniProt P48729 (P48729 whole entry, looked up): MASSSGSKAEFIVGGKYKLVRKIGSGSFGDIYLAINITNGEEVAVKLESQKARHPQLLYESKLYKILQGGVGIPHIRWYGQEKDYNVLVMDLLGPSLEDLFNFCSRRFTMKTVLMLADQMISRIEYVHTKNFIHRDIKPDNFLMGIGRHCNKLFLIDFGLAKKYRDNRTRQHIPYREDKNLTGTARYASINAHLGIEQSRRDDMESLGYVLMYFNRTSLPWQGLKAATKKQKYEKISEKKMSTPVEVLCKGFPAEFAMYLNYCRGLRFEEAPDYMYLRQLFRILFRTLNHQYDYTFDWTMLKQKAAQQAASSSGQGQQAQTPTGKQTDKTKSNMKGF
Chain of UniProt P48509 (P48509 whole entry, looked up): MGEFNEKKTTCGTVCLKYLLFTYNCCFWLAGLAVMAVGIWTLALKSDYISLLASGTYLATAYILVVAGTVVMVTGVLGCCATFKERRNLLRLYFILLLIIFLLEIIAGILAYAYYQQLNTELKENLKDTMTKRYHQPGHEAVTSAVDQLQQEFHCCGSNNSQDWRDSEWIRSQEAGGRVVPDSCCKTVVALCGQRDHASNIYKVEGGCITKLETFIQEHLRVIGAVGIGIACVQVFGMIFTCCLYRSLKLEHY

Row | Target | log2 fold change
1 | C9orf72 (UniProt Q96LT7) | -0.004
2 | CDK13 (UniProt Q14004) | -0.089
3 | CTBS (UniProt Q01459) | -0.006
4 | CCNB1 (UniProt P14635) | 0.02
5 | COMT (UniProt P21964) | 0.03
6 | CEPT1 (UniProt Q9Y6K0) | -0.008
7 | COPS4 (UniProt Q9BT78) | -0.023
8 | COASY isoform 2 (UniProt Q13057) | -0.132
9 | CNOT1 (UniProt A5YKK6) | -0.106
10 | CETN3 (UniProt O15182) | 0.068
11 | CPSF6 isoform 2 (UniProt Q16630) | 0.009
12 | CASTOR2 (UniProt A6NHX0) | -0.024
13 | CASC3 (UniProt O15234) | 0.031
14 | CLUH, A0A494C0R8 | -0.051
15 | CLTB (UniProt P09497) | 0.081
16 | CLCN3 isoform 2 (UniProt P51790) | 0.027
17 | CDC123 (UniProt O75794) | -0.032
18 | CD55 isoform 7 (UniProt P08174) | 0.096

Row | Target | log2 fold change
19 | CLUH (UniProt O75153) | -0.093
20 | CSNK1A1 (UniProt P48729) | 0.011
21 | CNTN4 (UniProt Q8IWV2) | 0.003
22 | CDC42BPA isoform 6 (UniProt Q5VT25) | -0.254
23 | CDK5RAP1 (UniProt Q96SZ6) | 0.175
24 | CASP10 isoform 4 (UniProt Q92851) | -0.301
25 | CPT2 (UniProt P23786) | 0.217
26 | CBX1 (UniProt P83916) | 0.084
27 | CD151 (UniProt P48509) | 0.063
28 | CS (UniProt O75390) | -0.131
29 | CSTF3 (UniProt Q12996) | -0.021
30 | CAD (UniProt P27708) | -0.386 (active)
31 | CCAR2 isoform 2 (UniProt Q8N163) | -0.176
32 | COX5A (UniProt P20674) | 0.06
33 | CDK12 (UniProt Q9NYV4) | 0.23
34 | CHCHD2 (UniProt Q9Y6H1) | 0.075
35 | CALB1 (UniProt P05937) | 0.014

Compound: Cc1ncc(-c2ccnc(Nc3ccc(S(C)(=O)=O)cc3)n2)n1C(C)C
Assay: as above
Summary of the method: as §1

Row | Target | log2 fold change
36 | C9orf72 (UniProt Q96LT7) | 0.006
37 | CDK13 (UniProt Q14004) | -0.108
38 | CTBS (UniProt Q01459) | -0.077
39 | CCNB1 (UniProt P14635) | -0.025
40 | COMT (UniProt P21964) | 0.009
41 | CEPT1 (UniProt Q9Y6K0) | 0.044
42 | COPS4 (UniProt Q9BT78) | 0.007
43 | COASY isoform 2 (UniProt Q13057) | 0.005
44 | CNOT1 (UniProt A5YKK6) | -0.014
45 | CETN3 (UniProt O15182) | -0.013
46 | CPSF6 isoform 2 (UniProt Q16630) | 0.014
47 | CASTOR2 (UniProt A6NHX0) | -0.039
48 | CASC3 (UniProt O15234) | 0.511 (active)
49 | CLUH, A0A494C0R8 | 0
50 | CLTB (UniProt P09497) | 0.005
51 | CLCN3 isoform 2 (UniProt P51790) | 0.017
52 | CDC123 (UniProt O75794) | 0.018
53 | CD55 isoform 7 (UniProt P08174) | -0.026

Row | Target | log2 fold change
54 | CLUH (UniProt O75153) | -0.068
55 | CSNK1A1 (UniProt P48729) | 0.033
56 | CNTN4 (UniProt Q8IWV2) | -0.13
57 | CDC42BPA isoform 6 (UniProt Q5VT25) | 0.135
58 | CDK5RAP1 (UniProt Q96SZ6) | -0.006
59 | CASP10 isoform 4 (UniProt Q92851) | 0.037
60 | CPT2 (UniProt P23786) | 0.047
61 | CBX1 (UniProt P83916) | -0.003
62 | CD151 (UniProt P48509) | 0.019
63 | CS (UniProt O75390) | -0.097
64 | CSTF3 (UniProt Q12996) | 0.158
65 | CAD (UniProt P27708) | 0.081
66 | CCAR2 isoform 2 (UniProt Q8N163) | -0.157
67 | COX5A (UniProt P20674) | -0.067
68 | CDK12 (UniProt Q9NYV4) | -0.301
69 | CHCHD2 (UniProt Q9Y6H1) | -0.086
70 | CALB1 (UniProt P05937) | -0.015
